Compounds with a hit are over-represented: about 11% of the library has one in this group of screens.
HPGD inh: qHTS Assay for Inhibitors of HPGD (15-Hydroxyprostaglandin Dehydrogenase); 150,000 tested, 4.3% active; purified HPGD, NADH fluorescence kinetic, PGE2 substrate; 15-hydroxyprostaglandin dehydrogenase [NAD(+)] (Homo sapiens), P15428; Potency, µM, for inactives: at the top dose activity change, negative = inhibition, most hits filed as inhibitors; note: potency is the fitted concentration of half-maximal effect
Target sequence (P15428 whole entry, looked up): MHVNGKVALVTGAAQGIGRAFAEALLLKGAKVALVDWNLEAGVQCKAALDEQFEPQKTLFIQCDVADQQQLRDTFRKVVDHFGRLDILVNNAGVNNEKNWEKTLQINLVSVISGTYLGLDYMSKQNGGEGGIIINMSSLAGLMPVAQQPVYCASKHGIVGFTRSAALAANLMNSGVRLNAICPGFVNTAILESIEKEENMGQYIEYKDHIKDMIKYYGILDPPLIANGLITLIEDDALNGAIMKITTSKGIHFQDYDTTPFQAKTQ
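NADH formation kinetics: reaction with 30 uM PGE2 and 1 mM NAD+ (final), 20 nM enzyme, Tris-HCl pH 8 with Tween 20, after 15 min compound preincubation at room temperature. Fluorescence change, last versus first of five reads.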
ALDH1A1 block: qHTS Assay for Inhibitors of Aldehyde Dehydrogenase 1 (ALDH1A1). Aldehyde dehydrogenase 1A1 (Homo sapiens), P00352. Purified ALDH1A1, NADH fluorescence, propionaldehyde substrate. Potency, µM (highest dose often 75.3 µM), without a hit: at the top dose activity, negative = inhibition, actives largely listed as inhibitors. 220,000 tested, 7.3% active. AID 1030, 2008;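 note: potency is the fitted concentration of half-maximal effect; plate controls were no enzyme wells and a reference inhibitor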
PNC inhibitor: High Content Assay for Compounds that inhibit the Assembly of the Perinucleolar Compartment. PC3M PTB-GFP, PNC prevalence imaging, 16 h; hits give low values. activity change (PNC), negative = inhibition, % at 10 µM. 140,000 tested, 3.1% active;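 active = readout at or below -70, meaning at least 70% loss of cells showing the perinucleolar compartment, a nuclear body marking cancer cells; inconclusive = readout between -30 and a set limit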;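 note: plate controls were DMSO wells for no effect and camptothecin positive control wells for full effect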
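PC3M cells stably expressing PTB-GFP, 750–1000 cells/well, treated 16 h at 37 °C with compound (23 nl of library stock), in duplicate. After paraformaldehyde fixation and Hoechst stain, imaged at 20x; PNC prevalence scored by image analysis.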
IMPase cell inh: qHTS Assay for Identifying the Cell-Membrane Permeable IMPase Inhibitors. Inositol monophosphatase 1 (Rattus norvegicus), P97697. 120,000 tested, under 10 active. inhibition (IP1 accumulation), % at 46.1 µM. AID 901, 2007. CHO-M1 cells, IP1 accumulation, HTRF TR-FRET ratio; active = well fitted curve in the direction sought with a large enough effect in the signal ratio, not every such curve was filed as active; inconclusive = small, poorly fitted or top-dose-only effect, or a change in a side signal; inactive = no such curve, though single readings can be large or run the other way; the % refers to the signal ratio;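 note: cells stimulated with carbachol in lithium chloride buffer; plate controls were DMSO basal wells for no effect and reference inhibitor wells for full effect; higher means more IMPase inhibition seen as more IP1 and lower FRET ratio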
Target sequence (P97697 whole entry, looked up): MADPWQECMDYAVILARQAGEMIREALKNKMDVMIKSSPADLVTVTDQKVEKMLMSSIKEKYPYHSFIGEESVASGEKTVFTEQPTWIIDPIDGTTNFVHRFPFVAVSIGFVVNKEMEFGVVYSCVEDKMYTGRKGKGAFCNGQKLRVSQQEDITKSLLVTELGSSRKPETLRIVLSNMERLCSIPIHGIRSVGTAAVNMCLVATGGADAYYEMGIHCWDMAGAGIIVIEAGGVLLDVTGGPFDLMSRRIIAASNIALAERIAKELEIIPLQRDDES
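CHO-M1, 2000 cells/well, cultured 16–30 h; cpd up to 46 uM; carbachol (50 uM solution, stimulation buffer w/ 50 mM LiCl, pH 7.4), 30 min 37C; IP-One TR-FRET, 10 min RT; Ex 320/Em 665, 620; Hill-fit AC50.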
IMPase Li cell: qHTS Assay for Identifying the Cell-Membrane Permeable IMPase Inhibitors: Potentiation with Lithium. AID 1457, 2008. 210,000 tested, 0.35% active. Potency, µM (doses to about 59.4 µM), for the others: at the top dose activity, negative = IMPase inhibition, most hits filed as inhibitors. CHO-M1 cells, IP1 TR-FRET (IP-One), carbachol + lithium; active = well fitted inhibition curve with a large enough effect; inconclusive = small, poorly fitted or top-dose-only effect; inactive = no such curve, though single readings can be large or run the other way;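 note: IP1 builds up when IMPase is blocked and the TR-FRET signal falls; potency is the fitted concentration of half-maximal effect; plate controls were basal vehicle for no effect and high inhibitor control for full effect; nearly all actives have a fitted effect of over 50% in size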
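CHO-M1, 2000 cells/well, 16–30 h culture; cpd + low Li+, 30 min 37C; lysis with d2-IP1/Eu-anti-IP1 Ab, 10 min RT; TR-FRET 665/620 ratio and 620 channel; AC50 via Hill.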
* marks the source's active call; other numbers are inactive results; [ ] = another dose, or the depositor's remark. Unless noted, calls come from the whole dose curve; as a rule, active = well fitted inhibition curve with a large enough effect (not every such curve was filed as active); inconclusive = small, poorly fitted or top-dose-only effect, or another doubt; inactive = no such curve, though single readings can be large or run the other way. Unless noted, % is set by controls: 0 for no effect and ±100 for the full control effect.

CN1CCc2c(cc(O)c(O)c2Cl)C(c2cccc(Cl)c2)C1 (centres undefined) was read as HPGD inh 7.1%, ALDH1A1 block -3.8% and IMPase Li cell 37.1%.
`COc1ccccc1OCC(=O)Nc1nnc(-c2ccco2)s1` gave HPGD inh -22.2%, ALDH1A1 block 7.08µM*, PNC inhibitor 36.9, IMPase cell inh -28.0 and IMPase Li cell inconclusive.
CN1CCN(C(c2ccccn2)c2cc(Cl)c3cccnc3c2O)CC1 (centres undefined) was read as ALDH1A1 block 10µM* and IMPase Li cell 9.1%.
For C=CCn1c(C)cc(C(=O)CSc2n[nH]c(N)n2)c1C the results were HPGD inh -11.9%, ALDH1A1 block 1.6%, PNC inhibitor 10.3, IMPase cell inh -2.6 and IMPase Li cell 4.5%[38.3 µM].
For COc1ccc(CN(CCO)CCO)cc1[N+](=O)[O-] the results were HPGD inh -4.1%, ALDH1A1 block -36.8%, PNC inhibitor -12.9 and IMPase Li cell -3.9%.
Screening CCCCn1c(=O)nc2n(-c3ccc(Cl)cc3)c3ccccc3cc-2c1=O returned HPGD inh inconclusive, ALDH1A1 block inconclusive, PNC inhibitor 20.2 and IMPase Li cell 1.5%.
Screening COc1cc(NC(=S)NCc2ccco2)cc(OC)c1 returned HPGD inh inconclusive, ALDH1A1 block inconclusive, PNC inhibitor inconclusive, IMPase cell inh -1.0 and IMPase Li cell 6.4%.
For c1ccc(CCc2nc3ccccc3[nH]2)cc1 the results were ALDH1A1 block 4.4% and IMPase Li cell 7.1%.
Screening CC(=O)c1ccc(NS(=O)(=O)c2ccc(CC(C)C)cc2)cc1 returned HPGD inh inconclusive, ALDH1A1 block 6.31µM*, PNC inhibitor inconclusive, IMPase cell inh 2.1 and IMPase Li cell 15.0%[38.3 µM].
`COCCn1c(=O)c(C)nc2cnc(N3CCN(C)CC3)nc21` gave ALDH1A1 block inconclusive and IMPase Li cell -7.8%.
Screening CS(=O)(=O)c1ccc(N2CCOCC2)c(S(C)(=O)=O)c1 returned HPGD inh -11.8%, ALDH1A1 block 6.2%, PNC inhibitor -106.5*, IMPase cell inh 14.7 and IMPase Li cell 14.2%[38.3 µM].
For COc1ccc(-c2cc3c(=O)n(CC(=O)NC4CCN(Cc5ccccc5)CC4)ncn3n2)cc1 the results were HPGD inh -12.2%, ALDH1A1 block 6.0%, PNC inhibitor -90.5*, IMPase cell inh 2.3 and IMPase Li cell 19.2%[38.3 µM].
Cc1c(C(=O)O)[nH]c2ccc([N+](=O)[O-])cc12 was read as ALDH1A1 block inconclusive and IMPase Li cell -12.5%.
For O=C(NCCCN1CCOCC1)c1ccc(Cc2nc3ccccc3[nH]2)cc1 the results were HPGD inh -5.7% and ALDH1A1 block 8.8%.
For Cc1ccc(C)n1-c1nc(=S)[nH][nH]1 the results were HPGD inh 15.8µM*, ALDH1A1 block 25.1µM*, PNC inhibitor -5.0, IMPase cell inh 2.0 and IMPase Li cell 10.4%[38.3 µM].
`CCN(CC)S(=O)(=O)c1ccc2c(c1)nc(CCC(=O)OCC(=O)Nc1c(F)cccc1F)n2C` gave HPGD inh -10.0%, ALDH1A1 block 10µM*, PNC inhibitor -8.0 and IMPase Li cell -2.6%.
COc1cc(NC(=O)O[C@@H]2C(=O)c3cc(Br)ccc3O[C@H]2c2ccc3c(c2)OCO3)cc(OC)c1OC was read as HPGD inh -11.9%, ALDH1A1 block -9.8% and IMPase Li cell 7.5%.
CC1(C)NC(C)(C)c2nonc2/C1=N\O was read as HPGD inh -3.7%, ALDH1A1 block 12.6µM*, PNC inhibitor 22.3, IMPase cell inh 9.7 and IMPase Li cell 0.8%[38.3 µM].
Cc1ccc(NC(=S)NC2CCN(Cc3ccccc3)CC2)cc1C was read as ALDH1A1 block -10.4% and IMPase Li cell 1.6%.
For O=C(NC(=S)N(CCO)Cc1ccccc1)c1ccc(S(=O)(=O)N2CCCC2)cc1 the results were ALDH1A1 block inconclusive and IMPase Li cell -4.2%.
CCCCC(=O)Nc1nc(C)c(-c2csc(Nc3cc(Cl)ccc3OC)n2)s1 was read as HPGD inh inconclusive, ALDH1A1 block 10µM*, PNC inhibitor 11.3, IMPase cell inh -6.6 and IMPase Li cell 15.5%[38.3 µM].
O=C(CCC(=O)N/N=C/c1ccccc1O)NCc1ccccc1 was read as HPGD inh -27.2%, ALDH1A1 block -2.5%, PNC inhibitor -17.9 and IMPase Li cell 4.4%.
O=C(CCN1CCOCC1)c1ccc(Br)cc1 was read as ALDH1A1 block 0.1µM* and IMPase Li cell 5.6%.
CN1C(=O)OC2(C)CCc3ccccc3C12C (centres undefined) was read as ALDH1A1 block 31.6µM*, PNC inhibitor inconclusive and IMPase cell inh -2.8.
For O=C(c1ccccc1)c1cc([N+](=O)[O-])ccc1N1CCOCC1 the results were HPGD inh -7.1%, ALDH1A1 block inconclusive, PNC inhibitor -112.5*, IMPase cell inh -7.2 and IMPase Li cell 7.2%.
c1ccc(CNc2nc(-c3ccoc3)nc3ccccc23)cc1 was read as ALDH1A1 block 31.6µM* and IMPase Li cell 14.6%.
For O=C(CSc1nc2ccccc2c(=O)n1Cc1ccccc1)NCc1ccco1 the results were HPGD inh -22.7%, ALDH1A1 block inconclusive, PNC inhibitor 53.8, IMPase cell inh -20.5 and IMPase Li cell 10µM*.
`Cc1ccc(S(=O)(=O)Nc2ccccc2C=O)cc1` gave HPGD inh -9.1%, ALDH1A1 block 6.2%[13.5 µM] and IMPase Li cell 3.8%.
For C[C@H](CC[C@@H]1OC1(C)C)C1CC[C@H]2[C@@H]3CC=C4C[C@@H](O)CC[C@]4(C)[C@H]3CC[C@]12C (some centres undefined) the results were ALDH1A1 block 6.9% and IMPase Li cell -6.9%.
Screening O=C(CCl)N(c1ccccc1)C1CCS(=O)(=O)C1 (centres undefined) returned HPGD inh -1.4%, ALDH1A1 block 0.0631µM*, PNC inhibitor 0.4, IMPase cell inh 0.3 and IMPase Li cell 2.1%.
`Cc1cc(NS(=O)(=O)c2ccc(NC(=O)c3cc(-c4cccnc4)nc4ccc(Cl)cc34)cc2)no1` gave HPGD inh 14.1µM*, ALDH1A1 block -5.4%, PNC inhibitor -25.9, IMPase cell inh -10.8 and IMPase Li cell -8.7%[38.3 µM].

Screening data: PubChem BioAssay, National Center for Advancing Translational Sciences (NCATS)
